Data: ChEMBL document CHEMBL1961873, “Compounds: GSK PKIS; Assays: Nanosyn kinase panel” (2012)
“And” between values parts separate entries of the source, which are not always exact repeats. Equal values may be shown once.

What was measured:
[1] = target: T1, Serine/threonine-protein kinase D2 (Homo sapiens) (UniProt Q9BZL6); conditions: at 1 µM;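 note: mean value of PRKD2 inhibition, from the GSK PKIS screening panel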
T1 sequence (whole entry): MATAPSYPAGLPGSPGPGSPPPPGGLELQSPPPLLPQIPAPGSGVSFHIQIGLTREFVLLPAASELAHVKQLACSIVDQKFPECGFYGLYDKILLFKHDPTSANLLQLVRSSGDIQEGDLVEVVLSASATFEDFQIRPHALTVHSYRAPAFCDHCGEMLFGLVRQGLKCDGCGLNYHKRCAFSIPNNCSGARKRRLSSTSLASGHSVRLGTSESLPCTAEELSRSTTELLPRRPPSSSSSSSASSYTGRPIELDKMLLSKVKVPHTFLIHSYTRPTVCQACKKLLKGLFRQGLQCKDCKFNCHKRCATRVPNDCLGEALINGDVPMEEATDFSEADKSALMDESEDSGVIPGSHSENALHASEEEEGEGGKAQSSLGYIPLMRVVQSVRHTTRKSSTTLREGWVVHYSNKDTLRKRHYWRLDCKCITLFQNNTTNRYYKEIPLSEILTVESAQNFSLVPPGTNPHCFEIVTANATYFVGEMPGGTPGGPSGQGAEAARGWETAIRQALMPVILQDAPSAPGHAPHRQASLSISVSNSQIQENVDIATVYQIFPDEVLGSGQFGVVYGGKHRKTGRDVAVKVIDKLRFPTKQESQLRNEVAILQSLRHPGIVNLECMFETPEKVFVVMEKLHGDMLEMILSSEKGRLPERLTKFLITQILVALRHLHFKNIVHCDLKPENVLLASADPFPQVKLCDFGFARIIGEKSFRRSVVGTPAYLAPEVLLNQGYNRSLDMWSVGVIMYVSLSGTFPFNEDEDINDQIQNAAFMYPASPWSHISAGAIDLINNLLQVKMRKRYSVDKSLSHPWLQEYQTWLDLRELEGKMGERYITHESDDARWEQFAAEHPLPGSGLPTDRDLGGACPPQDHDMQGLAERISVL

[2] = target: T2, Serine/threonine-protein kinase D3 (Homo sapiens) (UniProt O94806); conditions: at 0.1 µM
T2 sequence (whole entry): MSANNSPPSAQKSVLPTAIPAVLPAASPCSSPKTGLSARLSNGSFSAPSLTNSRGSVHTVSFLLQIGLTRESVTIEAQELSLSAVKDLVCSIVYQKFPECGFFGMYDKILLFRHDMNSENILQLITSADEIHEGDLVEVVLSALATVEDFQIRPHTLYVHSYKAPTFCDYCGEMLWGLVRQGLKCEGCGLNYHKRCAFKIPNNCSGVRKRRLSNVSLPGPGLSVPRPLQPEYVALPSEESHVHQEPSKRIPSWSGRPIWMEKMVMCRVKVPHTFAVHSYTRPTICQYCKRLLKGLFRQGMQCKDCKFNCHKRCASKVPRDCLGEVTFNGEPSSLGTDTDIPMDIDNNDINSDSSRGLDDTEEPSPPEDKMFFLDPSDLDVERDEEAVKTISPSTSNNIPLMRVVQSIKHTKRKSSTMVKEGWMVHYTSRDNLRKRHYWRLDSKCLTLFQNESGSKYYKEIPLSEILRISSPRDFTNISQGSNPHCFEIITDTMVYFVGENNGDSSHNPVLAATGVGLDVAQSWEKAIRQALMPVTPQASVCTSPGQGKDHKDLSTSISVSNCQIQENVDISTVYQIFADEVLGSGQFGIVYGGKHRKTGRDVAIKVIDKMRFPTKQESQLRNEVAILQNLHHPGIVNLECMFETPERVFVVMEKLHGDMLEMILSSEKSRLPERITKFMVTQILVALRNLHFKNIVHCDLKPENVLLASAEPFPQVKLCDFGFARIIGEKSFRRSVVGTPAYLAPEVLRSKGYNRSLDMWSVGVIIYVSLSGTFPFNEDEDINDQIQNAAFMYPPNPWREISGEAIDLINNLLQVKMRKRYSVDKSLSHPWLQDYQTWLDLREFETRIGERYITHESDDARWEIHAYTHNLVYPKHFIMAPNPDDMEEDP

[3] = target: T2, Serine/threonine-protein kinase D3 (Homo sapiens); conditions: at 1 µM
[4] = target: T3, cGMP-dependent protein kinase 1 (Homo sapiens) (UniProt Q13976); conditions: at 0.1 µM
T3 sequence (whole entry): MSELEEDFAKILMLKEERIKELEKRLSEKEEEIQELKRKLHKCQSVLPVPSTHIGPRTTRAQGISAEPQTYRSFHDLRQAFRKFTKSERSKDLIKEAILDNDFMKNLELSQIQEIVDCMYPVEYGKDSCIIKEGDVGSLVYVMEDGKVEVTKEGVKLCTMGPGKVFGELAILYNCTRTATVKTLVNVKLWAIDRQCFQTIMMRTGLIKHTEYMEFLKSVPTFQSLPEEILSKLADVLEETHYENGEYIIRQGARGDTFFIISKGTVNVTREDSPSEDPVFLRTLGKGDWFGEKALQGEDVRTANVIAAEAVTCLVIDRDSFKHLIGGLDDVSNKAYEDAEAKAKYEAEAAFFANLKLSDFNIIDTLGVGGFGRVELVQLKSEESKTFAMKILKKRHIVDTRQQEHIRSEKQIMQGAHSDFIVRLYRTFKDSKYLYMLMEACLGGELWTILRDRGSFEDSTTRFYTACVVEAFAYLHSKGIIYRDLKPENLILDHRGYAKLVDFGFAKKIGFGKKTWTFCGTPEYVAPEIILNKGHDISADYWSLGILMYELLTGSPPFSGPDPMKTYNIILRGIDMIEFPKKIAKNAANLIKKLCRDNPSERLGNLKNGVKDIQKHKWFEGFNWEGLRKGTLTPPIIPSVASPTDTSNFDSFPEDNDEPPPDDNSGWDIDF

[5] = target: T3, cGMP-dependent protein kinase 1 (Homo sapiens); conditions: at 1 µM
[6] = target: T4, cGMP-dependent protein kinase 2 (Homo sapiens) (UniProt Q13237); conditions: at 0.1 µM
T4 sequence (whole entry): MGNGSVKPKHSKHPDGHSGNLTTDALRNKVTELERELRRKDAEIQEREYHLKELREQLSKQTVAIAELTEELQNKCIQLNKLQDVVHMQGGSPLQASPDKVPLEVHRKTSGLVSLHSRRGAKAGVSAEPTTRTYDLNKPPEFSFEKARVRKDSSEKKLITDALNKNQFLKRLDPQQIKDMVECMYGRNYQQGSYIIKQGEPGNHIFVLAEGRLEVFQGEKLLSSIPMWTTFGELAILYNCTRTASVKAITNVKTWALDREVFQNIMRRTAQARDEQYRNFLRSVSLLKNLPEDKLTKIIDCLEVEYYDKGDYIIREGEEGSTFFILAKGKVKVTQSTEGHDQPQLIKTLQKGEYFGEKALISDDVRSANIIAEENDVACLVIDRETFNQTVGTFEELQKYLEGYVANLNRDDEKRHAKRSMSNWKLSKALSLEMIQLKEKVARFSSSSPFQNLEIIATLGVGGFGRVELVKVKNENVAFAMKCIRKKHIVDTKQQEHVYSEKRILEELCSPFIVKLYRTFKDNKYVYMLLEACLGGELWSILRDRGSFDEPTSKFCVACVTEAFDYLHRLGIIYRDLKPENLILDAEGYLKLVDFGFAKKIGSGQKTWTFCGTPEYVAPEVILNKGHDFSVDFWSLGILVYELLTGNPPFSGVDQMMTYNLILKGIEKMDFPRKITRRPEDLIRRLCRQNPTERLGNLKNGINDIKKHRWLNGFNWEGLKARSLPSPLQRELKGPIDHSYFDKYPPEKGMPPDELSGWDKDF

[7] = target: T4, cGMP-dependent protein kinase 2 (Homo sapiens); conditions: at 1 µM
[8] = target: T5, cAMP-dependent protein kinase catalytic subunit PRKX (Homo sapiens) (UniProt P51817); conditions: at 0.1 µM
T5 sequence (whole entry): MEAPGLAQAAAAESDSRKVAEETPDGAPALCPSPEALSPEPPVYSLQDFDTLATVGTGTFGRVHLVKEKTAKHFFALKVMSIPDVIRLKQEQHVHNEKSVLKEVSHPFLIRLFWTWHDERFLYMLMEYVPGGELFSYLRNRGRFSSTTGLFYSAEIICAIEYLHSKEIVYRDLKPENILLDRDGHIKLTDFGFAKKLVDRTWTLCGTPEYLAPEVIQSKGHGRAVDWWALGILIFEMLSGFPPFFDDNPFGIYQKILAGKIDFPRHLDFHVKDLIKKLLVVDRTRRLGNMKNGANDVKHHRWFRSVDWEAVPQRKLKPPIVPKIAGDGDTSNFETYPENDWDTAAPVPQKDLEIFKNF

[9] = target: T5, cAMP-dependent protein kinase catalytic subunit PRKX (Homo sapiens); conditions: at 1 µM
[10] = target: Rho-associated protein kinase 1 (Homo sapiens) (UniProt Q13464); conditions: at 0.1 µM
[11] = target: Rho-associated protein kinase 1 (Homo sapiens) (UniProt Q13464); conditions: at 1 µM
[12] = target: Rho-associated protein kinase 2 (Homo sapiens) (UniProt O75116); conditions: at 0.1 µM
[13] = target: Rho-associated protein kinase 2 (Homo sapiens) (UniProt O75116); conditions: at 1 µM
[14] = target: Ribosomal protein S6 kinase alpha-1 (Homo sapiens) (UniProt Q15418); conditions: at 0.1 µM
[15] = target: Ribosomal protein S6 kinase alpha-1 (Homo sapiens) (UniProt Q15418); conditions: at 1 µM
[16] = target: Ribosomal protein S6 kinase alpha-3 (Homo sapiens) (UniProt P51812); conditions: at 0.1 µM
[17] = target: Ribosomal protein S6 kinase alpha-3 (Homo sapiens) (UniProt P51812); conditions: at 1 µM
[18] = target: Ribosomal protein S6 kinase alpha-2 (Homo sapiens) (UniProt Q15349); conditions: at 0.1 µM
[19] = target: Ribosomal protein S6 kinase alpha-2 (Homo sapiens) (UniProt Q15349); conditions: at 1 µM
[20] = target: Ribosomal protein S6 kinase alpha-6 (Homo sapiens) (UniProt Q9UK32); conditions: at 0.1 µM;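 note: reported value is the mean inhibition of RSK4, from the GSK PKIS kinase inhibitor screen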
Sequence of Ribosomal protein S6 kinase alpha-6 (Homo sapiens) (Q9UK32 whole entry): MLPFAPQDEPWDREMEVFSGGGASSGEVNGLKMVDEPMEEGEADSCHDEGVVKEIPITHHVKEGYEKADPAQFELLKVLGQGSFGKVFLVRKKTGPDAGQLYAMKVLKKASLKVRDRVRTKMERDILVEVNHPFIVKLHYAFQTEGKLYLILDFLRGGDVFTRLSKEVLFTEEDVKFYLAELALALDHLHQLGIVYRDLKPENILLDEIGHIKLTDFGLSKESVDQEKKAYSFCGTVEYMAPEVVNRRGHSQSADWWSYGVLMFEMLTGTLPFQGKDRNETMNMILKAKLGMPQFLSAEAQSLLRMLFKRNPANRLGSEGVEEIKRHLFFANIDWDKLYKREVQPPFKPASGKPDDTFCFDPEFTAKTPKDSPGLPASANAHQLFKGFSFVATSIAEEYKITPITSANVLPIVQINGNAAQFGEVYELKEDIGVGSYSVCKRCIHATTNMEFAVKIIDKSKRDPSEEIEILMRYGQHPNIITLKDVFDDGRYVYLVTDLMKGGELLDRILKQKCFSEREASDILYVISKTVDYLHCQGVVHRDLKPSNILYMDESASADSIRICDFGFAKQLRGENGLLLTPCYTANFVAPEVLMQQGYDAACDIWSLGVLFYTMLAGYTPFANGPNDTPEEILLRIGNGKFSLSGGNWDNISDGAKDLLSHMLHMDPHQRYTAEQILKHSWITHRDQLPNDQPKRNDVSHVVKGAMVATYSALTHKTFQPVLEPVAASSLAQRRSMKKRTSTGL

Sequence of Ribosomal protein S6 kinase alpha-1 (Homo sapiens) (Q15418 whole entry): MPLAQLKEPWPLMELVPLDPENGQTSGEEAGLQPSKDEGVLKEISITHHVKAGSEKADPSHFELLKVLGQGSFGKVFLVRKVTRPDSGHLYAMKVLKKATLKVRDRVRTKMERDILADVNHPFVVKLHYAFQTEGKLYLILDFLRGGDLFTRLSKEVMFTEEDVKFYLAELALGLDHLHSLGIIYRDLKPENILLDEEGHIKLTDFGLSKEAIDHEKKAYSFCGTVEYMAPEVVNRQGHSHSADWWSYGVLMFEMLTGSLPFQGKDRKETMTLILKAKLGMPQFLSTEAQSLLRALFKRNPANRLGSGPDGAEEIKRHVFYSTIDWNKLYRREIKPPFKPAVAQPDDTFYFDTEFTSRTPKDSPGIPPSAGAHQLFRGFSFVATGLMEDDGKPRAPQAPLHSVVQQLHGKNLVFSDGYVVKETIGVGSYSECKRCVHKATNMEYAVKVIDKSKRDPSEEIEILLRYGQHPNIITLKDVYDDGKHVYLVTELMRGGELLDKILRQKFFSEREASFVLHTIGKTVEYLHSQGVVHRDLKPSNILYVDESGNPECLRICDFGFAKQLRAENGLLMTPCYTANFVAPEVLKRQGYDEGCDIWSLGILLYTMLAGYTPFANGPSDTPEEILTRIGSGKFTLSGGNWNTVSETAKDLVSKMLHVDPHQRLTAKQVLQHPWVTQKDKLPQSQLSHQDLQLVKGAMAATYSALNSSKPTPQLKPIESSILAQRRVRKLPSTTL
Sequence of Rho-associated protein kinase 1 (Homo sapiens) (Q13464 2-1354 limits assumed): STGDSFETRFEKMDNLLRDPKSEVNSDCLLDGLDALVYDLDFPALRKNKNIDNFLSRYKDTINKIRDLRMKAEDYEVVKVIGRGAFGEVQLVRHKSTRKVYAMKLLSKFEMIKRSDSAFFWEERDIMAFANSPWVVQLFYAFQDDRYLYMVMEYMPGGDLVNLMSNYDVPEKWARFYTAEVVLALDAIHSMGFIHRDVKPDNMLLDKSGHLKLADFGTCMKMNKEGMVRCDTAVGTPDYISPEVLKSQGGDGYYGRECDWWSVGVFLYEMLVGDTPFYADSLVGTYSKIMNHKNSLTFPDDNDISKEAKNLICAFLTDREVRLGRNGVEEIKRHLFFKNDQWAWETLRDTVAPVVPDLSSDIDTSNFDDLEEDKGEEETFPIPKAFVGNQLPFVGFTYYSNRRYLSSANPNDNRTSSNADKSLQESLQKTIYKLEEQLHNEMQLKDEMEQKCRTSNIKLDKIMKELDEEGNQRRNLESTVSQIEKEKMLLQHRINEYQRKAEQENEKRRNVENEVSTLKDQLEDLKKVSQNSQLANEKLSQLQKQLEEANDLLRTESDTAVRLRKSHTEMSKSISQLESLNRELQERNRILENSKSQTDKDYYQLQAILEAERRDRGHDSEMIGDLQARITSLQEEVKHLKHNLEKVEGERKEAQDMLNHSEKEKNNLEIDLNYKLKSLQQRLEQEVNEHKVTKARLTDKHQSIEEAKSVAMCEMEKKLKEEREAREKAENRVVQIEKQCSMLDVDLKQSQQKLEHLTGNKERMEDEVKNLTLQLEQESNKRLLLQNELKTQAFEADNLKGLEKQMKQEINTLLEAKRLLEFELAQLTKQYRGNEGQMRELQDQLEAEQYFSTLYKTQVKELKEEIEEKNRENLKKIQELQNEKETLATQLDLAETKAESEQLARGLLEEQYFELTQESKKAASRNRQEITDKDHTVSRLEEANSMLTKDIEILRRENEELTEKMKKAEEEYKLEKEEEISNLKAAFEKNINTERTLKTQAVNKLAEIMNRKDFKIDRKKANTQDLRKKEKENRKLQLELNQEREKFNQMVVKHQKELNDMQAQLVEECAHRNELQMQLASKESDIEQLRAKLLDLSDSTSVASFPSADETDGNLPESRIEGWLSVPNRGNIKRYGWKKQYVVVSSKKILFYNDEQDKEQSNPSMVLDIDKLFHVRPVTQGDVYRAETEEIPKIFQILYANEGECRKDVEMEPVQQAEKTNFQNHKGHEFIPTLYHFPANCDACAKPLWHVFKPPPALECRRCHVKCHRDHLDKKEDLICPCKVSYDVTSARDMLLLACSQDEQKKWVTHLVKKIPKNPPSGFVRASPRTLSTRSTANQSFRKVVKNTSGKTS
Sequence of Ribosomal protein S6 kinase alpha-2 (Homo sapiens) (Q15349 whole entry): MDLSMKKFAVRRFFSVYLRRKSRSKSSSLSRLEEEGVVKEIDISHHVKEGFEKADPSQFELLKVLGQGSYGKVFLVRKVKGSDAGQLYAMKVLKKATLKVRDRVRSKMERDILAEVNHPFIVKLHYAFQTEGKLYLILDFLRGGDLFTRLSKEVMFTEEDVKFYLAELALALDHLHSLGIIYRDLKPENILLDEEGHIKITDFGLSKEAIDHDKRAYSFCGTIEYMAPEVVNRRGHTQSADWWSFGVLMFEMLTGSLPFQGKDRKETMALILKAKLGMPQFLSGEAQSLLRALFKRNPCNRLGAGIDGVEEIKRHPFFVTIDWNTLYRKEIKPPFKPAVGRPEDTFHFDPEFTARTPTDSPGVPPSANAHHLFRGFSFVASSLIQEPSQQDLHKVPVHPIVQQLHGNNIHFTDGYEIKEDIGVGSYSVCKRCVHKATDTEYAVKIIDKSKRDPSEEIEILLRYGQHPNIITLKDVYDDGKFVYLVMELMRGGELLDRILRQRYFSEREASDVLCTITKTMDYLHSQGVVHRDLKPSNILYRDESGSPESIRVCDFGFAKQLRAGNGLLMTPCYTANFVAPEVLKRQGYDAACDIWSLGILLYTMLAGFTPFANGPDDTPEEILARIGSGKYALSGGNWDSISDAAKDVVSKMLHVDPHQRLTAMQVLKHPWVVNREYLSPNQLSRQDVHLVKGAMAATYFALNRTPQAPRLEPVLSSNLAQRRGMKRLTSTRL
Sequence of Rho-associated protein kinase 2 (Homo sapiens) (O75116 whole entry, looked up): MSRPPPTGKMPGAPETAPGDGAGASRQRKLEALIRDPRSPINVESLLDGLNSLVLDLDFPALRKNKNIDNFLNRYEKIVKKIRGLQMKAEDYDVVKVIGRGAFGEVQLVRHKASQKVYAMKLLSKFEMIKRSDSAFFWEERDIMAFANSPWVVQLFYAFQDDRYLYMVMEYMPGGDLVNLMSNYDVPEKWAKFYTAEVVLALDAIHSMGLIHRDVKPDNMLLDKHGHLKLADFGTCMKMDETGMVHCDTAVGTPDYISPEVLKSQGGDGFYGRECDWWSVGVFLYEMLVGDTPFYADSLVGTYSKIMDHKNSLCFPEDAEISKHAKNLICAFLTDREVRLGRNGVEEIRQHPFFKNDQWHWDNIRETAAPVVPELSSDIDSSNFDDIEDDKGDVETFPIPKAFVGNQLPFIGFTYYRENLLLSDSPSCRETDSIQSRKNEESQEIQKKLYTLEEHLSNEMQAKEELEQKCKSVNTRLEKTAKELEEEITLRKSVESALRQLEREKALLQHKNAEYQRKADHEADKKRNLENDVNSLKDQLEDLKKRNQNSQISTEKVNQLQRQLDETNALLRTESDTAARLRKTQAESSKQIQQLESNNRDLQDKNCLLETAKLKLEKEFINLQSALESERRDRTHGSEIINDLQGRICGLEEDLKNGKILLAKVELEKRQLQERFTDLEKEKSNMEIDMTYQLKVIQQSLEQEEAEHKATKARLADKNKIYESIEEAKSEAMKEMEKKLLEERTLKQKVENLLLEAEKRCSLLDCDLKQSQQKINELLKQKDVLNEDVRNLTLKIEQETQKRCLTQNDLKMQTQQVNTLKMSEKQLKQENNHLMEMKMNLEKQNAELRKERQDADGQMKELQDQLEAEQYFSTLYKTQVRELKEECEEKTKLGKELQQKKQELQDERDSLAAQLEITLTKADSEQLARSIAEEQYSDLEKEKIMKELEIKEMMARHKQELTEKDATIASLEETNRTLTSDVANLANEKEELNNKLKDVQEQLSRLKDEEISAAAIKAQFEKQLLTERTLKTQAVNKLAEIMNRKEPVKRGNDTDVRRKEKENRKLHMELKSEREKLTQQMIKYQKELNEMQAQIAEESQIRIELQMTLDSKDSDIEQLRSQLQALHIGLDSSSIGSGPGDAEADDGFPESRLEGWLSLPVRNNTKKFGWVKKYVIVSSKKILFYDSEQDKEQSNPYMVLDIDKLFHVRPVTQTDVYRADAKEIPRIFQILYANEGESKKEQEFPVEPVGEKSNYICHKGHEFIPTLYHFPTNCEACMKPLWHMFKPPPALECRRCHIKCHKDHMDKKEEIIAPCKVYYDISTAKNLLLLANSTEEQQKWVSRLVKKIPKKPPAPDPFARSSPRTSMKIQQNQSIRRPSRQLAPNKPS

Row | SMILES | inhibition [1] | inhibition [2] | inhibition [3] | inhibition [4] | inhibition [5] | inhibition [6] | inhibition [7] | inhibition [8] | inhibition [9] | inhibition [10] | inhibition [11] | inhibition [12] | inhibition [13] | inhibition [14] | inhibition [15] | inhibition [16] | inhibition [17] | inhibition [18] | inhibition [19] | inhibition [20]
1 | FC(F)(F)CNc1nccc(-c2cnn3ncccc23)n1 | 2.13% | 2.29% | 3.81% | 1.02% | 1.12% | 2.48% | 2.8% | 1.1% | 0.78% | -0.46% | -0.11% | 1.53% | 0.94% | -0.21% | 1.24% | 1.65% | 2.69% | 0.89% | 1.84% | 0.72%
2 | CN1CCN(Cc2ccc(-c3cc4ncnc(Nc5ccc(OCc6cccc(F)c6)c(Cl)c5)c4s3)o2)CC1 | 4.28% and 7.23% | 2.56% and 5.35% | 4.4% and 6.3% | 2.05% and 4.47% | 1.78% and 7.9% | 0.82% and 2.4% | 0.79% and 5.44% | 1.82% and 3.39% | 1.45% and 5.71% | 1.65% and 1.83% | 2% and 0.89% | 1.84% and 3.91% | 2.16% and 8.24% | 0.86% and 2.44% | 3.31% and 6.74% | 0.78% and 2.19% | 4.15% and 7.1% | 2.32% and 1.76% | 3.34% and 4.93% | 1.22% and 1.16%
3 | COc1cc(N2CCN(C(C)C)CC2)ccc1Nc1nc(Nc2cccc(F)c2C(=O)O)c2cc[nH]c2n1 | 4.66% | 4.61% | 4.8% | 1.6% | 5.7% | 1.77% | 3.84% | 1.23% | 2.86% | 0.41% | 2.22% | 2.05% | 5.77% | 4.06% | 16% | 2.18% | 11.6% | 0.99% | 5.21% | 2.17%
4 | CCn1c(-c2nonc2N)nc2cncc(C(=O)NCCNC)c21 | 5.38% | 5.66% | 6.85% | 36.2% | 70% | 61.7% | 73.8% | 18.4% | 63.9% | 71.8% | 91.6% | 80.6% | 90.4% | 62.3% | 88.3% | 54.5% | 78.7% | 25.4% | 73.8% | 9.72%
5 | Cn1c(-c2nonc2N)nc2cnccc21 | 10.4% | 2.73% | 8.54% | 3.02% | 15% | 6.01% | 38.7% | 2.45% | 6.56% | 10.8% | 52.4% | 20% | 67.5% | 9.65% | 44.8% | 3.58% | 23% | 8.32% | 41.4% | 2.49%
6 | Fc1cccc(COc2ccc(Nc3ncncc3C#Cc3ccccc3)cc2Cl)c1 | 6.54% | 6.12% | 5.73% | 3.8% | 4.39% | 3.39% | 3.87% | 2.56% | 5.39% | 1.15% | 1.47% | 3.76% | 7.12% | 3.37% | 6.51% | 1.92% | 4.01% | 3.21% | 2.81% | 1.21%
7 | O=C(O[C@H]1CN[C@H](C#Cc2cc3ncnc(Nc4ccc(OCc5cccc(F)c5)c(Cl)c4)c3s2)C1)N1CCOCC1 | 6.01% | 6.55% | 6.45% | 3.08% | 7.14% | 3.07% | 4.91% | 3.17% | 6.34% | 0.81% | 1.71% | 4.15% | 8.38% | 1.45% | 6.91% | 1.55% | 5.86% | 2.72% | 3.4% | 2.22%
